# The source made the active and inactive calls.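 The calls were made as follows: active = glucosylsphingosine level at or below 0.14 pmol/ug; inactive = the rest.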
# Assay: Extended Characterization of Activators of N370S glucocerebrosidase as a Potential Chaperone Treatment of Gaucher Disease: Glucosylsphingosine in Macrophages
# Settings: Gaucher patient macrophages, glucosylsphingosine LC-MS/MS; hits give low values
# Source text: Glucocerebrosidase (GCase) catalyzes the hydrolysis of beta-glucocerebroside (GC) to glucose and ceramide in lysosomes. Mutations in the glucocerebrosidase gene result in Gaucher disease, an autosomal recessive lysosomal storage disorder. Many of the mutations encountered in patients with Gaucher disease are missense alterations that may cause misfolding, decreased stability and/or mistrafficking of this lysosomal protein. […] These inhibitors include iminosugar analogs and other inhibitors that were discovered as part of previous work. However, the enhancement of enzyme activity by the chaperone action of an enzyme inhibitor must be balanced against the direct inhibition of the enzyme. […] In this extended characterization of our probe, we have further characterized the activity of probes in relevant models of Gaucher disease. This assay attempts to quantitate glucosylsphingosine in patient-derived macrophages following compound incubation. NIH Chemical Genomics Center [NCGC] NIH Molecular Libraries Probe Production Centers Network [MLPCN] MLPCN Grant: MH086442 Assay Submitter (PI): Ellen Sidransky, NHGRI
# Glucosylsphingosine was measured by liquid chromatography-tandem mass spectrometry as previously described by Tropak et al. Chembiochem 2008, 9, 2650-2662.
row,SMILES,glucosylsphingosine level
1,C#Cc1ccc(NC(=O)c2cnn3c(C)cc(C)nc23)cc1,0.135 pmol/µg (active)

# Reference: PubChem BioAssay AID652098 (National Center for Advancing Translational Sciences (NCATS), 2013)
